Test results taken from PubChem BioAssay AID1259417 (TB Discovery Research, Infectious Disease Research Institute, 2018).
Screen size: about 1,100 compounds; about 760 (69%) were called active. How the calls were made is not given here. The set was probably picked from earlier hits. The list shows a part of the results.

Assay: M. tuberculosis growth inhibition, HTS (AID 1259417);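 further: bacteria grown with compound for 5 days at 37 °C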
Details: stronger effect = higher value, concentration not given here
[1] = M. tuberculosis DsRed fluorescence growth inhibition
[2] = M. tuberculosis growth inhibition

SMILES | inhibition [1] | inhibition [2]
O=C(Nc1ccc(F)c(Cl)c1)C12CC3CCC(CC(C3)C1)C2 | 100% (active) | 97.2%
O=C(c1ccco1)N(CCCn1ccnc1)c1nc2ccc(Cl)cc2s1 | 97.8% (active) | 99.1%
N=c1c2c(-c3ccccc3)c(-c3ccccc3)n(Cc3ccco3)c2ncn1Cc1ccco1 | 71% (active) | 61.5%
Nc1ncnc(Sc2nc3ccccc3s2)c1[N+](=O)[O-] | 100% (active) | 99.4%
COc1ccc2[nH]cc(CCNC(=S)Nc3ccc(Nc4ccccc4)cc3)c2c1 | -2.93% (inactive) | -13.6%
Cc1ccc(C)c(-c2nnc(NC(=O)c3ccc([N+](=O)[O-])s3)o2)c1 | 98.9% (active) | 97.4%
CC(C)OC(=O)CSc1nnc(-c2ccc(Cl)cc2Cl)o1 | 73% (active) | 86.2%
Cc1ccc(C)c(-c2nnc(NC(=O)c3ccccc3F)o2)c1 | 80.6% (active) | 85.5%
Cc1ccc(-n2cc(-c3ccccc3)c3c(NCc4cccnc4)ncnc32)cc1 | 19.7% (inactive) | -7.61%
CCOC(=O)CSc1ncnc2c1cnn2-c1ccc(C)cc1C | 39.4% (active) | 77.1%
Cc1cc(C)n(-c2nc(NC(C)C)nc(NC(C)C)n2)n1 | 43.1% (active) | 41.4%
O=Cc1ccc2oc3nc4n(c(=O)c3c(=O)c2c1)CCCS4 | 96.9% (active) | 95.6%
Cn1ccnc1C(O)c1cc(C(C)(C)C)c(O)c(C(C)(C)C)c1 (stereo not drawn) | 22.8% (inactive) | 28.3%
COC(=O)CSc1cc(SCC(=O)OC)c(C#N)c(SCC(=O)OC)c1 | 28.8% (inactive) | 23.9%
CC(=O)Nc1nc2ccccc2n1CCOc1ccccc1 | 93% (active) | 92.9%
O=C(Nc1nc2c(s1)CCCC2)c1ccc(Br)s1 | 42.7% (active) | 18.9%
CCOC(=O)c1ccc(NC(=O)CSc2nnc(-c3ccc(OC)cc3)o2)cc1 | 18.2% (active) | 56.7%
O=C(Nc1nnc(-c2ccco2)o1)c1ccc(Oc2ccccc2)cc1 | 70.2% (active) | 86.6%
O=C(Nc1nnc(-c2ccc3c(c2)CCCC3)o1)c1ccc(Cl)s1 | 95.5% (active) | 90.6%
CC(C)(C)c1cc(Cl)ccc1OCCn1ccnc1 | 90.4% (active) | 95%
Cc1cc(NS(=O)(=O)c2ccc(NC(=O)c3ccc(C(C)(C)C)cc3)cc2)no1 | 19.1% (inactive) | 12.2%
Cc1ccc(Cn2c(=N)n(CC(O)c3ccc(Cl)c(Cl)c3)c3ccccc32)cc1 (stereo not drawn) | 99.8% (active) | 98.9%

SMILES | inhibition [1] | inhibition [2]
COC(=O)c1c(NC(=O)c2c(F)cccc2F)sc2c1CCC(C(C)(C)C)C2 (stereo not drawn) | 0.929% (inactive) | -6.55%
CCc1c(C)c2ccc(OCC(=O)OC)c(C)c2oc1=O | 49.4% (active) | 89.1%
Cc1cc(Nc2ccc(C)c(C)c2)n2ncc(-c3ccccc3)c2n1 | 5.96% (active) | 38.3%
COC(=O)COc1cccc(NC(=O)c2ccc(Cl)cc2)c1 | 50% (active) | 72.5%
CC(C)(C)c1ccc(C(=O)Nc2cccc(NC(=O)c3cccs3)c2)cc1 | 0.571% (inactive) | 22.7%
CC(C)(C)c1ccc(Cn2cnc([N+](=O)[O-])n2)cc1 | 98.3% (active) | 96.6%
CCSc1ccc(CC(=O)Nc2nnc(-c3ccc4c(c3)OCCO4)o2)cc1 | 2.15% (inactive) | 7.09%
CCOC(=O)COc1ccc(S(=O)(=O)Nc2ccc(C)c(C)c2)cc1 | -1.13% (inactive) | 22%
O=C(Nc1nnc(-c2ccc3c(c2)CCCC3)o1)c1ccccc1Cl | -2.21% (inactive) | -7.28%
Cc1sc2ncn(C(C)C(=O)OC3CCCCC3)c(=O)c2c1C (stereo not drawn) | 6.18% (inactive) | 8.72%
CCOC(=O)C(C)Sc1ncnc2c1cnn2-c1ccc(F)cc1 (stereo not drawn) | 26.4% (active) | 87.2%
Cc1ccc(NC(=O)N2CCC(c3nc4c(nnn4Cc4cccc(Cl)c4)c(=O)[nH]3)CC2)cc1 | 97.3% (active) | 99.6%
COC(=O)COc1ccc(NC(=O)c2cccc(C)c2)cc1 | 68.2% (active) | 87.4%
Cc1ccc(-c2nc3c(cnn3-c3ccccc3)c(=O)o2)cc1 | 4.19% (inactive) | -0.344%
CCOC(=O)c1cc(-c2csc(COc3ccccc3Cl)n2)on1 | 98.1% (active) | 98.8%
COc1cc(CNC23CC4CC(CC(C4)C2)C3)ccc1OCc1ccccc1 | 99.4% (active) | 96.2%
CCC(C)c1ccc(O)c(NC(=S)NC(=O)c2cccnc2)c1 (stereo not drawn) | 99.4% (active) | 99.7%
COC(=O)C(C)Oc1ccc2c(=O)c(Oc3ccccc3Br)coc2c1 (stereo not drawn) | 59.3% (active) | 82.3%
CCOC(=O)C1CCN(C2=NC(=O)C(=Cc3ccc(Cl)cc3Cl)S2)CC1 | 51.5% (active) | 55.8%
O=C(Nc1nnc(-c2cc(Cl)ccc2Cl)o1)c1ccc(Br)s1 | 96.9% (active) | 95.6%
CC(NCC(O)COc1ccccc1C(C)(C)C)c1ccccc1 (stereo not drawn) | 61.1% (active) | 48.8%
CC1CCc2nc3sc4c(c3c(N)c2C1)CCCC4 (stereo not drawn) | 99.8% (active) | 99.6%
